Assay outcomes: PubChem, National Center for Advancing Translational Sciences (NCATS)
FBPA Giardia inh: qHTS Assay for Inhibitors of Fructose-1,6-bisphosphate Aldolase from Giardia Lamblia; Potency, µM (doses to about 59.6 µM), most hits filed as inhibitors; AID 2451, 2010; purified Giardia FBPA; actives 0.71% (n = 290,000); A8B2U2; also: nearly all actives have a fitted effect of over 55% in size
Target sequence (A8B2U2 whole entry, looked up): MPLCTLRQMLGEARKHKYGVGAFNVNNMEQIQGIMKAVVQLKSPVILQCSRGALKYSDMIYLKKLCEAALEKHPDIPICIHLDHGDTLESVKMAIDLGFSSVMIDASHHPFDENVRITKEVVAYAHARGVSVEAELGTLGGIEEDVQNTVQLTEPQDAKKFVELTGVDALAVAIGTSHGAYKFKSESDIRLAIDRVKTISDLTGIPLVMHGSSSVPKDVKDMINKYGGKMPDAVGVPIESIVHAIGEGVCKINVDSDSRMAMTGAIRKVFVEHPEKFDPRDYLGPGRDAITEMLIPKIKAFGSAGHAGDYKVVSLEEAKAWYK
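40 nM FBPA preincubated 10 min at RT with compound (up to 57.5 uM final), then substrate plus GAPDH/TPI/NAD/arsenate coupling and diaphorase/resazurin added. Fluorescence read after 20 min at RT, 525/598 nm.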
AmpC detergent: qHTS Inhibitors of AmpC Beta-Lactamase (assay with detergent) | P00811 | AmpC hydrolysis of nitrocefin, absorbance 480 nm, 0.01% Triton | Potency, µM (series often up to 114 µM), usual class: inhibitors | actives 0.041% (n = 370,000) | AID 485294, 2010; also: nearly all actives have a fitted effect of over 25% in size
Target sequence (P00811 whole entry, looked up): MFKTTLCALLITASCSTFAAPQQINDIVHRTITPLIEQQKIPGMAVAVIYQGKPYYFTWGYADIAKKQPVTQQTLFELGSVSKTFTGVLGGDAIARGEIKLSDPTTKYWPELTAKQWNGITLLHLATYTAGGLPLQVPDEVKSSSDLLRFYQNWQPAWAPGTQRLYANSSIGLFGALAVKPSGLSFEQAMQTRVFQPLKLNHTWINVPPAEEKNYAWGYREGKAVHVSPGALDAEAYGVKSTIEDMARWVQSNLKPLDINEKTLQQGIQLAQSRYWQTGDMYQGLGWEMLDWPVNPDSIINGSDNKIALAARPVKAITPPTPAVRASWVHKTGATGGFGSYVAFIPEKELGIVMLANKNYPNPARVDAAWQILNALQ
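20 mM phosphate pH 7.0 + 0.01% (detergent screen) or 0.0001% Triton X-100; 5.3 nM AmpC reagent; cpd preinc 15 min RT; nitrocefin (800 uM stock) to start; A480 q20 s × 4 min; Activity was normalised to no-enzyme and no-compound control wells.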
Sm TGR block: qHTS Assay for the Inhibitors of Schistosoma Mansoni Peroxiredoxins; Schistosoma mansoni thioredoxin glutathione reductase (TGR), Q962Y6; purified TGR, DTNB reduction, TNB absorbance 405 nm; Potency, µM (doses to about 114 µM), most hits filed as inhibitors; actives 3% (n = 360,000); also: nearly all actives have a fitted effect of over 60% in size
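Kinetic colorimetric format: TGR-catalysed, NADPH-driven DTNB reduction monitored via TNB absorbance. Enzyme dispensed at 20 nM; compound exposure 15 min at room temperature before reaction start.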
AmpC inh no detg: qHTS Inhibitors of AmpC Beta-Lactamase (assay without detergent). P00811. AmpC nitrocefin hydrolysis, absorbance 480 nm, 0.0001% Triton. Potency, µM (top dose mostly 57.1 µM), hits mostly inhibitors. actives 0.52% (n = 330,000). AID 485341, 2010; also: nearly all actives have a fitted effect of over 20% in size
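AmpC (5.3 nM in the dispensed reagent) in 20 mM phosphate pH 7.0 with 0.01% (detergent screen) or 0.0001% Triton X-100 was preincubated with compounds for 15 min at room temperature. Nitrocefin was then added from an 800 uM solution, and hydrolysis was followed at 480 nm.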
RE007 growth inh: qHTS Assay for Inhibitors of the HIV-1 protein Vpr | S. pombe RE007 Vpr strain, BacTiter-Glo ATP luminescence, 24 h | AID 651644, 2012 | actives 0.21% (n = 360,000) | Potency, µM (series often up to 92.2 µM), most hits filed as inhibitors; active = well fitted falling curve with a large enough effect; inconclusive = small, poorly fitted or top-dose-only effect; inactive = no such curve, though single readings can be large or run the other way; also: nearly all actives have a fitted effect of over 50% in size
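Fission yeast RE007 carrying one integrated HIV-1 vpr copy, seeded at OD 0.01 in PMG+AL medium with 23 nL pinned compound. Grown 24 h at 30 degrees; viability read by BacTiter-Glo luminescence after 5 min.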
Hits are given with their value. In the library only some 3.4% were active in any assay of this set; here they are far more common. Unless noted, calls follow the shape of the dose curve; as a rule, active = well fitted curve in the direction sought with a large enough effect; inconclusive = small, poorly fitted or top-dose-only effect, or another doubt; inactive = no such curve, though single readings can be large; an effect the other way counts as inactive or inconclusive.

Results for NNC(=O)c1cn2ccccc2n1 ?
FBPA Giardia inh: inactive; AmpC detergent: inactive; Sm TGR block: inactive; AmpC inh no detg: inactive; RE007 growth inh: inactive

Results for O=C(NC1CCCC1)C(c1ccncc1)N(Cc1ccco1)C(=O)c1ccc(-c2ccccc2)[nH]1 (centres undefined) ?
FBPA Giardia inh: inactive; AmpC detergent: inactive; Sm TGR block: 28µM; AmpC inh no detg: inactive; RE007 growth inh: inactive

What do the screens show for `CCC(=O)N(Cc1cc(=O)[nH]c2ccccc12)c1ccccc1`?
FBPA Giardia inh: inactive; AmpC detergent: inactive; Sm TGR block: inactive; AmpC inh no detg: inactive; RE007 growth inh: inactive

What do the screens show for `CC(C)C(Cl)=NOC(=O)Nc1ccc(F)cc1`?
RE007 growth inh: 10µM

How did Cc1ccc2[nH]c(=O)c(C3C(C#N)=C(N)Oc4c3ccc3cccnc43)cc2c1 (centres undefined) do in these assays?
FBPA Giardia inh: inactive; AmpC detergent: inactive; Sm TGR block: 15.8µM; AmpC inh no detg: inactive; RE007 growth inh: inactive

What do the screens show for `COc1ccc(-c2nc(CS(=O)(=O)CC(=O)NC3CCCCC3C)c(C)o2)cc1` (centres undefined)?
FBPA Giardia inh: inactive; AmpC detergent: inconclusive; Sm TGR block: inconclusive; AmpC inh no detg: inactive; RE007 growth inh: inactive

How did CCOc1ccccc1NC(=O)C(=O)c1cc(C)n(-c2ccc(F)cc2)c1C do in these assays?
AmpC detergent: inactive; Sm TGR block: inactive

How did CCCCCCCNC(=O)C1(CC2CC(c3cccc(Br)c3)=NO2)CCN(C(=O)Cc2ccc(F)cc2)CC1 (centres undefined) do in these assays?
AmpC detergent: inconclusive; Sm TGR block: inactive; AmpC inh no detg: inactive; RE007 growth inh: inactive

What do the screens show for `CCCCNC(=O)c1ccc(CS(=O)(=O)c2ccc(C)cc2)o1`?
FBPA Giardia inh: inactive; AmpC detergent: inactive; Sm TGR block: 44.7µM; AmpC inh no detg: inactive; RE007 growth inh: inactive

What do the screens show for `CC(=O)C1=C(O)C(=O)N(CCc2c[nH]c3ccccc23)C1c1cccc(O)c1` (centres undefined)?
FBPA Giardia inh: inactive; AmpC detergent: inactive; Sm TGR block: inactive; AmpC inh no detg: inactive; RE007 growth inh: inactive

How did O=S(=O)(c1ccccc1)c1ccc(NCc2ccco2)cc1 do in these assays?
FBPA Giardia inh: inactive; AmpC detergent: inactive; Sm TGR block: inconclusive; AmpC inh no detg: inactive; RE007 growth inh: inactive

Results for O=C(CNC(=O)c1cccc(F)c1)N/N=C/c1cc(Br)ccc1OC(=O)/C=C/c1ccco1 ?
FBPA Giardia inh: inactive; AmpC detergent: inactive; Sm TGR block: inconclusive; AmpC inh no detg: 15.8µM; RE007 growth inh: inactive

What do the screens show for `Cc1cc(C(=O)N/N=C2\CC(=O)c3ccccc32)c(C)n1-c1ccc(F)cc1`?
FBPA Giardia inh: inactive; AmpC detergent: inactive; Sm TGR block: 35.5µM; AmpC inh no detg: inactive; RE007 growth inh: inactive

Results for COc1ccc(C2(CNC(=O)/C=C\c3ccco3)CCCC2)cc1OC ?
FBPA Giardia inh: inactive; AmpC detergent: inactive; Sm TGR block: 3.2µM; AmpC inh no detg: inactive; RE007 growth inh: inactive

Results for Oc1ccc(CNCc2ccc3c(c2)OCO3)c2cccnc12 ?
AmpC detergent: inactive; Sm TGR block: 5.62µM; AmpC inh no detg: inactive

How did COc1ccc2c(c1)cc(CNc1ccc(OC)c(OC)c1)c(=O)n2CC(=O)Nc1ccccc1C do in these assays?
AmpC detergent: inactive; Sm TGR block: inactive

What do the screens show for `O=[N+]([O-])c1cc(Br)cc(C=Nc2ccc3c(c2)OCO3)c1O`?
FBPA Giardia inh: inactive; AmpC detergent: inactive; Sm TGR block: 17.8µM; AmpC inh no detg: inactive; RE007 growth inh: inactive

How did COc1ccc(C(CCN2CCCC2)c2c(O)cc(OC)cc2OC)cc1 (centres undefined) do in these assays?
FBPA Giardia inh: inactive; AmpC detergent: inactive; Sm TGR block: inconclusive; AmpC inh no detg: inactive; RE007 growth inh: inactive

How did Cc1cc(N2CCN(C(=O)Nc3ccccc3C#N)CC2)c2ccccc2n1 do in these assays?
FBPA Giardia inh: inactive; AmpC detergent: inactive; Sm TGR block: inactive; AmpC inh no detg: inactive; RE007 growth inh: inactive

How did COc1ccc(CNC(=S)Nc2ccc(-c3ccccc3)cc2)cc1 do in these assays?
FBPA Giardia inh: inactive; AmpC detergent: inactive; Sm TGR block: inactive; AmpC inh no detg: 14.1µM; RE007 growth inh: inactive

What do the screens show for `Cc1ccc(-c2[nH]c3ccccc3c2C(C[N+](=O)[O-])c2ccco2)cc1` (centres undefined)?
FBPA Giardia inh: inactive; AmpC detergent: inactive; Sm TGR block: 79µM; AmpC inh no detg: inactive; RE007 growth inh: inactive

What do the screens show for `O=C(CCC(=O)c1cccs1)NNC(=O)c1cccc(Cl)c1`?
AmpC detergent: inconclusive; Sm TGR block: inactive; AmpC inh no detg: inactive; RE007 growth inh: inactive

What do the screens show for `CCCCCCCCOc1ccc(C2CC(=O)NC2=O)cc1` (centres undefined)?
FBPA Giardia inh: inactive; AmpC detergent: inactive; Sm TGR block: 100µM; AmpC inh no detg: inactive; RE007 growth inh: inactive

Results for CNc1oc(Cc2ccccc2)nc1S(=O)(=O)c1ccc(Cl)cc1 ?
FBPA Giardia inh: inactive; AmpC detergent: inactive; Sm TGR block: 13µM; AmpC inh no detg: inactive; RE007 growth inh: inactive

How did CC(=O)OCC1=C(C(=O)O)N2C(=O)[C@@H](NC(=O)CSc3ccncc3)[C@H]2SC1 do in these assays?
FBPA Giardia inh: inactive; AmpC detergent: inactive; Sm TGR block: 45µM; AmpC inh no detg: inactive; RE007 growth inh: inactive

What do the screens show for `NS(=O)(=O)c1ccc(CCNc2ncnc3c2c(-c2ccccc2)cn3-c2ccc(F)cc2)cc1`?
FBPA Giardia inh: inactive; AmpC detergent: inactive; Sm TGR block: inactive; AmpC inh no detg: 4.5µM; RE007 growth inh: inactive

What do the screens show for `Cc1ccc(C(=O)N/N=C/c2ccc(-c3ccc(Br)cc3[N+](=O)[O-])o2)o1`?
AmpC detergent: inactive; Sm TGR block: 50µM; AmpC inh no detg: inactive; RE007 growth inh: inactive

Results for CCCC(=O)NC1=C(Cl)C(=O)c2ccccc2C1=O ?
RE007 growth inh: 7.1µM

How did CC(C)c1ccc(NCCC(=O)c2cccs2)cc1 do in these assays?
FBPA Giardia inh: inactive; AmpC detergent: inactive; Sm TGR block: 3.2µM; AmpC inh no detg: inactive; RE007 growth inh: 32µM

What do the screens show for `CC(C)(C)OC(=O)N[C@@H](Cc1ccccc1)c1nnc(S(=O)(=O)Cc2cccc(F)c2)o1`?
FBPA Giardia inh: inactive; AmpC detergent: 25.1µM; Sm TGR block: 0.398µM; AmpC inh no detg: inactive; RE007 growth inh: inconclusive

Results for C=CCn1c(SCC(=O)Nc2ccccc2F)nc2ccccc2c1=O ?
FBPA Giardia inh: inactive; AmpC detergent: inactive; Sm TGR block: 79.4µM; AmpC inh no detg: inactive; RE007 growth inh: inactive
